The record followed here is PubChem BioAssay (NCATS).

Values joined by “and” are separate entries in the source; they are usually repeats but may differ in a detail not shown here. Equal values may be shown once. Records with an inconclusive call do not appear. Some compounds were tested as several samples or in several runs, with calls that do not always agree. Unmarked numbers belong to inactive results. Active and inactive are the calls of the source. The call rests on the fitted dose curve; in most records, active means well fitted curve in the direction sought with a large enough effect; inconclusive means small, poorly fitted or top-dose-only effect, or another doubt; inactive means no such curve, though single readings can be large; an effect the other way counts as inactive or inconclusive.

For assay [1], the system named is Es-2. The experiment in a line: Primary qHTS to identify gynecologic anti-cancer compounds using libraries of approved drugs and bioactive compounds (AID 1345084). Further: nearly all actives have a fitted effect of over 55% in size. The settings on record: Gynecologic cancer cell panel viability, ATPlite luminescence, 48 h; series mostly up to 57.5 µM. A digest of the protocol:
(§1)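 Five-point cytotoxicity, 48 h drug exposure at 37 C, 5% CO2, on cells seeded 16 h beforehand. ATP content read by ATPlite luminescence.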
In general terms: In qHTS, concentration-response curves come from the screen itself.

Assay [2] relates to HeLa. The assay is described as above. The following applies: Gynecologic cancer cell panel viability, ATPlite luminescence, 48 h; series mostly up to 57.5 µM. A digest of the protocol:
as §1

In assay [3] the test system is Hek293T. Described as above. The following applies: Gynecologic cancer cell panel viability, ATPlite luminescence, 48 h, control line for the selectivity index; series mostly up to 57.5 µM. A digest of the protocol: as §1
Assay [4] deals with JEG-3. Described as above. The following applies: Gynecologic cancer cell panel viability, ATPlite luminescence, 48 h; series mostly up to 57.5 µM. A digest of the protocol:
as §1

Assay [5] relates to OV90. The description is as above. The settings on record: Gynecologic cancer cell panel viability, ATPlite luminescence, 48 h; series mostly up to 57.5 µM. A digest of the protocol:
as §1
A general note: ATP-based viability assays read luminescence as a measure of living cells.

In assay [6] the test system is PA-1. The description is as above. The settings on record: Gynecologic cancer cell panel viability, ATPlite luminescence, 48 h; series mostly up to 57.5 µM. A digest of the protocol: as §1
For assay [7], the system named is SKOV3. The assay is described as above. The settings on record: Gynecologic cancer cell panel viability, ATPlite luminescence, 48 h; series mostly up to 57.5 µM. A digest of the protocol:
as §1

Assay [8] deals with Tov-21-G. The assay is described as above. The following applies: Gynecologic cancer cell panel viability, ATPlite luminescence, 48 h; series mostly up to 57.5 µM. A digest of the protocol:
as §1

The subject of assay [9] is Tov112D. The assay is described as above. The following applies: Gynecologic cancer cell panel viability, ATPlite luminescence, 48 h; series mostly up to 57.5 µM. A digest of the protocol: as §1
Assay [10] is described as follows: Drug repurposing screens with cells derived from glioblastoma tumor samples (AID 1345199). Further: nearly all actives have a fitted effect of over 40% in size. Further: potency means the concentration at half of the fitted maximal effect. The settings on record: GBM patient neurospheres viability, ATP luminescence, 48 h. A digest of the protocol:
(§2)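 Four patient lines of CD133+ GBM neurospheres were screened at several concentrations; hits were retested in those lines plus three slower-growing GBM lines, using 48-hour treatment and ATP-based viability.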

Assay [11] deals with astro. Described as above. The settings on record: viability, ATP luminescence, 48 h; series mostly up to 45.9 µM. A digest of the protocol: as §2
Setting [12] is: at 20 µM (top of the series), tumour line C.
[13] abbreviates: at 21.2 µM (top of the series), tumour line B.
Where [14] appears, read: at 21.2 µM (top of the series), tumour line D.
Where [15] appears, read: at 21.3 µM (top of the series), tumour line A.
[16] abbreviates: at 45.9 µM (top of the series), tumour line B.
The mark [17] stands for this setting: at 45.9 µM (top of the series), tumour line D.
[18] abbreviates: at 46.1 µM (top of the series), tumour line C.
Where [19] appears, read: at 46 µM (top of the series), tumour line A.
On the % scale 0 is the no-effect control and ±100 the full control effect.

With `CCOC(=O)n1ccn(C)c1=S`, the Potency result in [1], in [2], in assay [3], in assay [4], in [5] and in assay [6] was “inactive” each time. For the same molecule, the Potency result in assay [7], in assay [8], in assay [9] and in assay [11] was “inactive” throughout. Moreover, the activity, negative = cell killing in assay [10] (setting [12]) was 6.23%; in assay [10] (setting [13]) it was -8.85%; in assay [10] (setting [14]) it was 1.59%; in assay [10] (setting [15]) it was -18.4%.

For `OC(CCN1CCCCC1)(c1ccccc1)c1ccccc1`, the Potency entry in [1], in assay [2], in assay [3], in [4], in assay [5] and in assay [6] was “inactive” each time. Besides, the Potency entry in assay [7], in assay [8], in assay [9] and in [11] was “inactive” each time. Besides, the results for the activity, negative = cell killing in assay [10] (setting [16]), in [10] (setting [17]) and in [10] (setting [18]) were -13.7%, -5.27% and 4.07%, respectively. For the same molecule, the Potency in [10] (tumour line A) is 12.6 µM (active).

Regarding `Cc1nc2n(c(=O)c1CCN1CCC(c3noc4cc(F)ccc34)CC1)CCC[C@H]2O`, the Potency entry in assay [1], in [2], in [3], in assay [4], in assay [5] and in [6] was “inactive” throughout. The Potency result in assay [7], in assay [8] and in [9] was “inactive” throughout. Moreover, the activity, negative = cell killing in assay [10] (setting [16]) was -11%; in [10] (setting [17]), -35.1%; in assay [10] (setting [18]), -8.74%. The Potency in [10] (tumour line A) is 15.8 µM (active).

Regarding `Oc1cc(O)c2c(c1)O[C@H](c1ccc(O)c(O)c1)[C@H](O)C2`, the Potency entry in [1], in [2], in assay [3], in assay [4], in assay [5] and in assay [6] was “inactive” throughout. For the same molecule, the Potency entry in [7], in assay [8], in assay [9] and in assay [11] was “inactive” each time. In addition, the activity, negative = cell killing was -5.02% in assay [10] (setting [16]), -9.16% in assay [10] (setting [17]), -28.5% in assay [10] (setting [19]) and -2.43% in [10] (setting [18]).

As to `NC[C@H]1O[C@H](O[C@H]2[C@H](O)[C@@H](O[C@H]3O[C@H](CO)[C@@H](O)[C@H](N)[C@H]3O)[C@H](N)C[C@@H]2N)[C@H](N)[C@@H](O)[C@@H]1O`, the Potency result in assay [1], in assay [2], in [3], in [4], in [5] and in assay [6] was “inactive” in each case. Also, the Potency result in assay [7], in assay [8], in assay [9] and in assay [11] was “inactive” each time. Besides, the activity, negative = cell killing is -3.08% and -15.5% in assay [10] (setting [16]); -22.4% and -15.3% in assay [10] (setting [17]); -11.7% in assay [10] (setting [19]); -0.491% and -12.3% in assay [10] (setting [18]).

As for `NC(=O)CC[C@@H]1NC(=O)[C@H](Cc2ccccc2)NC(=O)[C@H](Cc2ccc(O)cc2)NC(=O)CCSSC[C@@H](C(=O)N2CCC[C@H]2C(=O)N[C@@H](CCCN=C(N)N)C(=O)NCC(N)=O)NC(=O)[C@H](CC(N)=O)NC1=O`, the Potency entry in assay [1], in [2], in [3], in assay [4], in assay [5] and in assay [6] was “inactive” in each case. For the same molecule, the Potency result in [7], in assay [8], in assay [9] and in assay [11] was “inactive” throughout. Besides, the activity, negative = cell killing in [10] (setting [16]) was -2.8% and 1.21%; in assay [10] (setting [17]) it was -7.07% and -4.13%; in assay [10] (setting [19]) it was -24.9% and -29%; in assay [10] (setting [18]) it was -17.6% and 1.07%.

For the molecule `NC(CO)(CO)CO`, the Potency entry in assay [1], in [2], in [3], in [4], in assay [5] and in assay [6] was “inactive” throughout. Moreover, the Potency entry in [7], in assay [8], in assay [9] and in assay [11] was “inactive” in each case. Further, the activity, negative = cell killing in [10] (setting [16]) is -1.58%; in assay [10] (setting [17]), 6.44%; in assay [10] (setting [19]), -13.6%; in assay [10] (setting [18]), 0.171%.

As for `COc1cc(/C=C/C(=O)O[C@H]2CC[C@]34C[C@]35CC[C@]3(C)[C@@H]([C@H](C)CCC=C(C)C)CC[C@@]3(C)[C@@H]5CC[C@H]4C2(C)C)ccc1O`, the Potency result in assay [1], in assay [2], in assay [3], in [4], in assay [5] and in assay [6] was “inactive” in each case. For the same molecule, the Potency result in [7], in [8] and in assay [9] was “inactive” throughout. Also, the activity, negative = cell killing is -21.5% in [10] (setting [16]), -21.3% in assay [10] (setting [17]), -29.3% in assay [10] (setting [19]) and -22.4% in [10] (setting [18]). Moreover, in assay [11], the Potency is 17.8 µM (active).

Regarding `COc1cc(OC)cc(OC)c1`, the Potency result in assay [1], in [2], in assay [3], in [4], in [5] and in [6] was “inactive” each time. The Potency entry in assay [7], in assay [8], in assay [9] and in assay [11] was “inactive” each time. For the same molecule, the activity, negative = cell killing in assay [10] (setting [16]) was -3.53%; in assay [10] (setting [17]), 7.76%; in assay [10] (setting [19]), -12.5%; in [10] (setting [18]), -1.01%.

As to `CCOC(=O)[C@H](CCc1ccccc1)N[C@@H](C)C(=O)N1Cc2ccccc2C[C@H]1C(=O)O`, the Potency result in [1], in assay [2], in assay [3], in assay [4], in [5] and in assay [6] was “inactive” throughout. Also, the Potency result in assay [7], in [8], in assay [9] and in assay [11] was “inactive” each time. In addition, the activity, negative = cell killing in [10] (setting [16]) was -8.88%; in [10] (setting [17]), -11.4%; in assay [10] (setting [19]), -15.3%; in assay [10] (setting [18]), 11.9%.

For `CC(C)NC[C@@H](O)COc1cccc2ccccc12`, the Potency entry in assay [1], in assay [2], in assay [3], in assay [4], in assay [5] and in assay [6] was “inactive” in each case. The Potency result in assay [7], in assay [8], in assay [9] and in assay [11] was “inactive” throughout. Also, the activity, negative = cell killing in assay [10] (setting [16]) is -11.2%; in [10] (setting [17]), -22.3%; in assay [10] (setting [18]) it was -5.6%. The Potency in assay [10] (tumour line A) was 28.2 µM (active).

`CNC(=O)CN(CCN(CCN(CC(=O)[O-])CC(=O)NC)CC(=O)[O-])CC(=O)[O-].O.[Gd+3]`: the Potency entry in assay [1], in [2], in assay [3], in [4], in assay [5] and in assay [6] was “inactive” in each case. The Potency result in assay [7], in [8], in [9] and in [11] was “inactive” each time. Further, the activity, negative = cell killing was 8.28% and -4.12% in [10] (setting [16]); 7.83% and 10.5% in assay [10] (setting [17]); -5.02% in assay [10] (setting [19]); -11.8% and -0.805% in assay [10] (setting [18]). Further, the Potency in assay [10] (tumour line A) is 35.5 µM (active).

On to `CC1(C)O[C@@H]2C[C@H]3[C@@H]4C[C@H](F)C5=CC(=O)C=C[C@]5(C)[C@H]4[C@@H](O)C[C@]3(C)[C@]2(C(=O)CO)O1`, for which the Potency entry in assay [1], in assay [2], in assay [3], in assay [4], in assay [5] and in assay [6] was “inactive” throughout. Besides, the Potency entry in assay [7], in [8], in assay [9] and in [11] was “inactive” throughout. Moreover, the activity, negative = cell killing is 3.76% in assay [10] (setting [12]), 2.57% in [10] (setting [13]), -8.48% in assay [10] (setting [14]) and 19% in [10] (setting [15]).
